Data: the antibiotic and cytotoxicity screens of Wong et al. (2023)
About 3,300 (8.5%) of roughly 39,000 compounds were called active. The sample as a whole holds a higher share of actives than the screen did.

These compounds were tested on HepG2 (assay: cytotoxicity call (relative viability < 0.9)). Conditions: 10 µM.
In the case of `C[C@@H]1CCCCO[C@H](CN(C)C(=O)c2ccccc2)[C@H](C)CN([C@@H](C)CO)C(=O)c2cc(NS(=O)(=O)c3ccc(F)cc3)ccc2O1`, the cytotoxicity call is reported as “inactive”. In the case of `C[C@@H]1CN([C@@H](C)CO)C(=O)Cc2cc(NS(=O)(=O)c3ccc(F)cc3)ccc2O[C@@H]1CN(C)CC1CC1`, the cytotoxicity call is reported as “inactive”. For `COCC#Cc1cnc2c(c1)C(=O)N([C@H](C)CO)C[C@H](C)[C@H](CN(C)C(=O)c1cnccn1)O2`, the cytotoxicity call was “active”. For `COCCNC(=O)C[C@H]1CC[C@H]2[C@@H](COC[C@H](O)CN2C(=O)Nc2ccccc2OC)O1`, the cytotoxicity call was “inactive”. In the case of `C[C@@H]1CN([C@@H](C)CO)C(=O)c2cc(NC(=O)CCC(F)(F)F)ccc2O[C@@H](C)CCCCO[C@H]1CN(C)Cc1ccc(C(=O)O)cc1`, the cytotoxicity call is reported as “inactive”. With `CC(=O)OC1CCC2(C)C(CC(OC(C)=O)C3(C)C2CCC2(C)C(c4ccoc4)OC(=O)C4OC423)C1(C)C` (stereo not drawn) [3beta-ACETOXYDEOXODIHYDROGEDUNIN ] the cytotoxicity call was “inactive”. `C[C@H]1CN([C@@H](C)CO)C(=O)c2cc(NS(=O)(=O)c3ccccc3)ccc2O[C@@H]1CN(C)S(C)(=O)=O` was tested, and the cytotoxicity call was “active”. `COc1cc(C)ccc1S(=O)(=O)N1[C@@H]2CC[C@@H](C2)[C@H]1c1nc2cccc(OCc3ccc(F)cc3)c2[nH]1` was tested, and the cytotoxicity call was “inactive”. `CC(=O)N(O)CCCCNC(=O)CCC(=O)N(O)CCCCCNC(=O)CCC(=O)N(O)CCCCCN` was tested, and the cytotoxicity call was “inactive”. For `C[C@@H]1CN([C@H](C)CO)S(=O)(=O)c2ccc(C#Cc3ccncc3)cc2O[C@@H]1CN(C)C(=O)C1CCC1`, the cytotoxicity call was “active”. With `Cc1ccc(S(=O)(=O)N(C)C[C@@H]2Oc3ccc(NS(=O)(=O)c4cn(C)cn4)cc3C(=O)N([C@@H](C)CO)C[C@H]2C)cc1` the cytotoxicity call was “inactive”. For `C[C@H]1CN([C@@H](C)CO)S(=O)(=O)c2ccc(C#Cc3ccc(F)cc3)cc2O[C@@H]1CN(C)S(=O)(=O)c1ccc(F)cc1`, the cytotoxicity call was “inactive”. With `COc1ccc2c3c(n(c2c1)C)[C@H](CO)N(C[C@]13CCN(CC1)C(=O)c1ccccc1F)C(=O)Nc1ccc(cc1)F` the cytotoxicity call was “inactive”. `Cc1ccc(S(=O)(=O)Nc2ccc3c(c2)C(=O)N([C@H](C)CO)C[C@H](C)[C@@H](CN(C)S(=O)(=O)c2ccc(C)cc2)OCCCC[C@@H](C)O3)cc1` was tested, and the cytotoxicity call was “inactive”. `O=C(C[C@@H]1CC[C@@H]2[C@H](COC[C@@H](O)CN2S(=O)(=O)c2ccc(Cl)cc2)O1)NCc1ccncn1` was tested, and the cytotoxicity call was “inactive”. `CC(C)NC(=O)N(C)C[C@@H]1Oc2cc(C#Cc3cccc(F)c3)ccc2S(=O)(=O)N([C@@H](C)CO)C[C@@H]1C` was tested, and the cytotoxicity call was “inactive”. `COc1cccc(S(=O)(=O)Nc2ccc3c(c2)C(=O)N(C)C[C@H](OC)[C@@H](C)CN(C(=O)Cc2cccnc2)[C@@H](C)CO3)c1` was tested, and the cytotoxicity call was “inactive”. `C[C@@H]1CN([C@@H](C)CO)C(=O)Cc2cc(NC(=O)CCCN(C)C)ccc2O[C@@H]1CN(C)S(=O)(=O)c1ccc(Cl)cc1` was tested, and the cytotoxicity call was “inactive”. In the case of `C=CCN(Cc1ccccc1)C(=O)[C@@H]1N(c2c(Cl)cccc2CO)C(=O)[C@@H]2[C@H](C(=O)O)[C@@H]3C=C[C@@]21O3`, the cytotoxicity call is reported as “inactive”. `C[C@@H]1CN([C@@H](C)CO)C(=O)c2c(c3ccccc3n2C)-c2ccccc2CO[C@@H]1CN(C)Cc1ccc(-c2ccccc2)cc1` was tested, and the cytotoxicity call was “inactive”.
